Source: PubChem BioAssay AID588405 (Sanford-Burnham Center for Chemical Genomics, 2011)
In all, about 360,000 compounds went through this assay and about 6,200 (1.7%) were called active.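 How the source made its calls: active means inhibition of at least 50% at 20 µM; inactive means the rest.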 This excerpt belongs to a sample that is enriched for actives.

Assay: inhibition of PEG-3 promoter activity – cell-based, HeLa, luciferase luminescence, primary screen (AID 588405)
Conditions: HeLa PEG-Prom luciferase reporter, overnight, at 20 µM, active compounds read high

inhibition, inactive:
c1ccc2c(CCN3CCNC[C@H]3Cc3cccc4ccccc34)cccc2c1 -8.29%
CCOC(=O)C1=C(CN2CCc3ccccc32)NC(=O)NC1c1cc(C)ccc1C (stereo not given) 34.6%
Cc1cc(NC(=O)CSc2nc(C(C)C)nc3sc4c(c23)CCC(C)C4)no1 (stereo not given) -3.65%
CC(Sc1nnc(C2CC2)n1C1CC1)C(=O)Nc1ccc(C(N)=O)cc1 (stereo not given) 0.86%
CC(C)c1cccc(C(C)C)c1Nc1cn[nH]c1 9.45%
COCCNc1ncnc2c1ncn2[C@H]1CN(Cc2ccc(OC)cc2)C[C@@H](CO)O1 -12.7%
CCc1nc2ccc(C(=O)Nc3cccc(OC)c3)cn2c1N(CCC(C)C)CCN(C)C -15.1%
Cc1cc(=O)oc2cc(OCC(=O)Nc3nnc(C4CC4)s3)ccc12 2.23%
CCc1nc2ccc(C(=O)N(C)Cc3ccco3)cn2c1N(C)C(=O)Cc1ccccc1 8.02%
Cc1nc(Nc2ccccc2F)c2nnn(Cc3ccccc3Cl)c2n1 8.32%
CNC(=O)NC(=O)C(OC(=O)c1cccc(S(=O)(=O)N2CCCCC2)c1)c1ccccc1 (stereo not given) 8.72%
O=C(CNC(=O)Cc1ccccc1)N=Nc1c(O)[nH]c2ccc(Br)cc12 -7.31%
O=C(NCc1ccc(F)cc1)c1cc(C2CCCCN2C(=O)C2CCCCC2)on1 (stereo not given) 2.91%
CC(C)(O)C#Cc1ccc(CN2CCC(CO)(CCc3ccccc3)CC2)cc1 1.12%
CC(C)(C(=O)N1CCC1(C)C(=O)NS(=O)(=O)c1ccc(Br)cc1)c1ccccc1 (stereo not given) 3.42%
COc1ccccc1CNC(=O)c1cc(-c2cc(F)ccc2OC)n[nH]1 0.22%
CC(=O)Nc1ccc(-c2cn3cccnc3n2)cc1 -72.3%
COc1cccc(CN(C)C(=O)CC[C@H]2O[C@@H](n3cnc4c(NC(=O)c5ccccc5)ncnc43)[C@H](O)[C@@H]2O)c1 4.1%
CC(=O)OC[C@@H]1CN(Cc2ccccc2)C[C@H](n2cnc3c(NCc4ccco4)ncnc32)O1 4.43%
OCCc1ccc(NCCc2ccco2)cc1 -123%
CCCN(c1ccc(C)cc1)c1nc(=O)c2cccnc2s1 8.6%
COc1ccc(C(C#N)=C2C=CC(=NO)c3ccccc32)cc1 -114%
C=CCc1cccc2cc(C(=O)N3CCN(C(=O)OCC)CC3)c(=O)oc12 22.4%
COC(=O)c1ccc2nc(-c3cccc(Br)c3)c(Cc3ccc(OC)cc3C)n2c1 -33%
O=C(NCCN1CCOCC1)/C(=C/c1ccc(F)cc1)NC(=O)c1ccccc1 -17.8%
CCOc1cc(N2CCOCC2)c(OCC)cc1NC(=O)c1ccc(C)s1 -88.6%
COc1cccc(CNc2nc3cc(-c4csc5ccccc45)sc3c(=O)n2C)c1 -0.35%
Cc1c(-c2ccccc2)n[nH]c1C(=O)N=Nc1c(O)[nH]c2ccccc12 -126%
CCCN1CCn2c3c(c4cc(Br)ccc42)CCCC31 (stereo not given) -52.1%
Cc1nc(C(F)(F)F)ccc1C(=O)N1CCC1(C)C(=O)NS(=O)(=O)c1ccc(F)cc1F (stereo not given) -1.89%
C[C@@H]1CN([C@@H](C)CO)C(=O)CCCn2cc(nn2)CO[C@H]1CN(C)S(=O)(=O)c1ccc(-n2cccn2)cc1 -0.13%
Cc1cc2nc(-c3ccco3)c(Cc3cccc(F)c3)n2c(C)c1Br -26.2%
CCC(=O)N1CCC(C)(C(=O)Nc2cc(OC)c(OC)c(OC)c2)C1 (stereo not given) -5.88%
CCCCC(=O)N(C)c1c(CC)nc2c(OCc3ccc(S(C)(=O)=O)cc3)cccn12 -0.29%
CCC(=O)N(Cc1ccccc1)c1ccccn1 13.9%
COc1cc(F)c(C2=CC(=O)CC(C)(C)C2)cc1F -42.1%
CC1(c2ccccc2)NC(=O)N(CC(=O)Nc2cc(Cl)ccc2N2CCOCC2)C1=O (stereo not given) 2.35%
CN1CCC[C@@H]1CCO[C@](C)(c1ccccc1)c1ccc(Cl)cc1 14.3%
COc1ccc(CCn2ccc(O)c(Cc3ccc(Cl)cc3Cl)c2=O)cc1OC 6.97%
CCN1C(=O)[C@@H]2[C@@H]3CN(S(=O)(=O)c4ccccc4C)[C@@H](c4ccc(Cl)cc4)[C@@H]3C(=O)C[C@@H]2C1=O -51.1%
COC(=O)c1c(C)[nH]c(C(=O)/C=C/c2ccc(Cl)cc2)c1C -126%
O=C(CSc1nc2cccc(F)c2c(=O)n1-c1ccccc1)Nc1ccc2c(c1)CCC2 2.19%
CCOC(=O)c1c(-n2cnnn2)sc(C)c1C -0.91%
COc1cc(C(O)c2nc(-c3cccc(C(=O)O)c3)cs2)ccc1F (stereo not given) -37.1%
O=C(NN=Cc1ccc2c(c1)CCC2)c1ccccc1O -215%
COc1ccc(NS(=O)(=O)c2cc3c(cc2C)N(C(C)=O)CCO3)cc1 9.24%
CCN(C(=O)CN1C(=O)/C(=C/c2ccc(F)cc2)SC1=S)C1CCS(=O)(=O)C1 (stereo not given) -2.93%
COc1ccc(NC(=O)CN2C(=O)NC(C)(c3ccccc3)C2=O)cn1 (stereo not given) 1.66%
Cc1cc(C)cc(NS(=O)(=O)Cc2ccccc2)c1 -13.5%
C=CCn1c(COc2cccc3cccnc23)nnc1SCC(=O)OC 16.7%
N#CCSc1nc(-c2ccccc2)nc2ccc(F)cc12 16.9%
O=C(CSc1nc(=O)n2ccccc2n1)Nc1ccc2c(c1)OCCO2 -14.4%
Cc1ccccc1S(=O)(=O)N1[C@@H](c2cccc(Cl)c2)C(C(=O)OC(C)(C)C)=CC[C@H]1c1ccc(Cl)cc1 0.82%
COc1ccccc1-n1c(SCC(=O)Nc2cccc(C(=O)O)c2)nnc1-c1ccccc1O -4.09%
Nc1ncnc2c1ncn2[C@@H]1O[C@H](CNC(=O)[C@H](N)Cc2cccnc2)[C@@H](O)[C@H]1O -0.67%
CN1OC[C@@H]2CN(C(=O)c3cccc4ccccc34)[C@H](c3ccc(N4CCCCC4)cc3)C[C@@H]21 1%
CCOC(=O)C(=Cc1ccccc1OC)C(=O)OCC 33.3%
OC(c1ccc(Cl)cc1)c1ncc(-c2ccc(Cl)cc2)[nH]1 (stereo not given) -29.5%
CC12CCC(=O)C=C1CCC1C2C(O)CC2(C)C1CCC2(O)C(O)CO (stereo not given) 10.9%
CCc1nc2ccc(C(=O)N3CCN(S(=O)(=O)CC)CC3)cn2c1N(C=O)CCC(C)C -6.03%
CCc1nc2ccc(C(=O)NCCNC(C)=O)cn2c1N(CC)Cc1cccc(Br)c1 5.16%
Cc1cccc(NC(=O)c2ccc(S(=O)(=O)N(C)CC3CCCO3)cc2)c1C (stereo not given) 4.42%
CNc1cncc(-c2ccc(NS(C)(=O)=O)cc2)n1 21.2%
CCCNC(=O)C1(C)CCN1C(=O)Cc1ccc(-c2ccccc2)cc1 (stereo not given) -9.6%
CC(C)(C)OC(=O)C[C@@H]1C/C=C\C[C@@H](CC(=O)N[C@H](CO)Cc2ccccc2)C(=O)NC[C@@H](c2ccccc2)OC1=O -6.65%
CN(CC(=O)Nc1ccc(Cl)c(C(F)(F)F)c1)C(=O)CCC(=O)c1ccccc1 12.6%
CCc1nc2c(OCC(=O)C(C)(C)C)cccn2c1N(C)C(=O)c1ccccc1F -3.25%
COc1cc(C(C(=O)NC2CCCC2)N(Cc2ccccc2)C(=O)c2snc(C(N)=O)c2N)ccc1O (stereo not given) -1.6%
COc1ccc(OCC(O)CN(C)C(=O)C(C)Oc2ccccc2)cc1 (stereo not given) 9.53%
Cc1ccc(NC(=O)O/N=C/c2cccc([N+](=O)[O-])c2)cc1 -85.8%
COc1cccc(CNC(=O)Cc2csc(Nc3nc(=S)[nH]c4ccccc34)n2)c1 29.3%
NS(=O)(=O)c1ccc(CNC(=O)c2cccc(S(=O)(=O)N3CCc4ccccc43)c2)cc1 23.1%
Cc1ccc(-c2ccc(/C=C(\C#N)C(N)=S)o2)c([N+](=O)[O-])c1 -30.5%
Brc1ccc(-c2noc(-c3ccccc3)n2)o1 -291%

inhibition, active:
CCOc1ccc2nc(N(CCCN(C)C)C(=O)c3ccc(C(=O)c4ccccc4)cc3)sc2c1 105%
O=C(CSc1cccc2cccnc12)N/N=C/c1cccnc1 74.3%
COC(=O)/C=C\C(=O)Nc1cccc([N+](=O)[O-])c1 106%
CCc1ccc(-c2cc3c(=O)n(CC(=O)NCCCN4CCN(Cc5ccccc5)CC4)nc(C)n3n2)cc1 105%
O=C(NCCN1CCOCC1)c1ccc(/C=C2\Sc3ccccc3N(Cc3ccc(F)cc3)C2=O)cc1 66.6%
CC(C)(C)c1ccc(Oc2ccc(N)cc2)cc1 76.7%
CN(O)C(=S)c1ccccc1 92.1%
CCOc1cc2[nH]c(=S)n(Cc3ccc(C(=O)N4CCN(C)CC4)cc3)c(=O)c2cc1OCC 105%
CSc1nc2ccc(S(=O)(=O)N3CCc4ccccc43)cc2s1 52.1%
O=C(/C=C/Sc1ncn[nH]1)c1ccc(Cl)cc1 100%
CCN1CCN(CCNC(=O)c2ccc(/C=C3/Sc4ccccc4N(Cc4cccc(C)c4)C3=O)cc2)CC1 103%
Cc1cccc(-n2ncc(Cl)c(Cl)c2=O)c1 109%
Cc1ccc(NC(=S)N(CCCN2CCCC2)Cc2cccn2Cc2ccc(Cl)cc2)cc1 83.4%
Cc1ccc2nc(-c3ccc(Br)cc3)cn2c1 55.6%
Cc1cc(C)c2[nH]c(=O)c(CN(Cc3ccccc3)C(=S)NCCCN(C)C)cc2c1 66.4%
Cc1[nH]c(=O)c(C(=O)/C=C/c2ccccc2)c2c1CCCC2 102%
